The record followed here is PubChem BioAssay (NCATS).

Values joined by “and” are separate entries in the source; they are usually repeats but may differ in a detail not shown here. Identical values can stand only once.

A short description of assay [1]: qHTS profiling for inhibitors of Plasmodium falciparum (3D7) proliferation (AID 743322).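 Also: infected erythrocytes exposed to compound for 72 h before lysis; 100% = DMSO vehicle wells and 0% = 0.29 µM artemisinin.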 To be noted: P. falciparum 3D7 proliferation; at 28.7 µM (top of the series). Put shortly:
(§1)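 Erythrocytes infected with P. falciparum (0.3% parasitemia, 2.5% hematocrit) incubated with compounds 72 h at 37 C, 5% CO2. Lysis with saponin/Triton buffer containing SYBR Green I, overnight at room temperature in the dark; DNA fluorescence (485/535 nm) normalised to 0.29 uM artemisinin and DMSO.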

Assay [2] can be described thus: qHTS profiling for inhibitors of Plasmodium falciparum (DD2) proliferation (AID 743323). To be noted: lower = more inhibition; at 28.7 µM (top of the series). In short, it runs like this: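 SYBR Green fluorescence (ex 485, em 535 nm) of lysed cultures gives parasite DNA content; wells normalized to artemisinin (0.29 uM) and DMSO controls. Infected red cells: 0.3% parasitemia, 2.5% hematocrit, 72 h, 37 C.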
A general note: Quantitative high-throughput screening tests each substance at several concentrations.

A short description of assay [3]: qHTS profiling for inhibitors of Plasmodium falciparum (HB3) proliferation (AID 743324).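 Also: 100% = DMSO vehicle wells and 0% = artemisinin-treated control wells.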 Conditions: Plasmodium falciparum HB3 blood-stage proliferation; at 28.7 µM (top of the series). In short, it runs like this:
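P. falciparum HB3 grown in erythrocytes (0.3% parasitemia, 2.5% hematocrit final) with compound for 72 h at 37 C, 5% CO2. Parasite DNA detected by SYBR Green after saponin/triton lysis overnight; normalized to 0.29 uM artemisinin and DMSO.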

Assay [4] in a line: qHTS profiling of the MIPE4 collection as inhibitors of Plasmodium falciparum (3D7) proliferation (AID 743344).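 Also: scaled between DMSO vehicle wells and 0.29 µM artemisinin as full inhibition.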 Conditions: P. falciparum 3D7 in erythrocytes, SYBR Green DNA fluorescence, 72 h; at 28.5 µM (top of the series) unless noted. In short, it runs like this:
as §1

A short description of assay [5]: qHTS profiling of the MIPE4 collection as inhibitors of Plasmodium falciparum (DD2) proliferation (AID 743345). Conditions: P. falciparum Dd2 in erythrocytes, SYBR Green DNA, 72 h; at 28.5 µM (top of the series) unless noted. In short, it runs like this: as §1
The nature of assay [6]: qHTS profiling of the MIPE4 collection as inhibitors of Plasmodium falciparum (DD2) proliferation (Rep 2) (AID 743346). To be noted: P. falciparum Dd2 in erythrocytes, SYBR Green DNA, 72 h; at 28.5 µM (top of the series) unless noted. In short, it runs like this: as §1
A short description of assay [7]: High-throughput drug toxicity screening in the BPDCN cell line Gen2.2 (AID 1224824).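 Also: cells exposed to compounds for 48 h before reading.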 Conditions: Gen2.2 BPDCN cells; at 45.8 µM (top of the series) unless noted. Put shortly: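 Gen2.2 cells (500/well) in phenol red-free RPMI with 10% FBS were exposed to compounds for 48 h at 37 °C, 5% CO2. Viability was read by CellTiter-Glo luminescence and normalized to DMSO (100%) and 9.2 uM bortezomib (0%).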

A short description of assay [8]: High-throughput drug toxicity screening in the BPDCN cell line Cal-1 (AID 1224825). To be noted: Cal-1 BPDCN cell viability, qHTS; at 45.8 µM (top of the series) unless noted. Put shortly:
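500 Cal-1 cells/well, RPMI + glutamine + 10% FBS (phenol red-free); cpd added by pin tool; 48 h, 37C, 5% CO2; CTG 15 min RT, lumi read. Normalised: DMSO 100%, bortezomib 9.2 uM 0%.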

A short description of assay [9]: qHTS profiling of the MIPE4 collection as inhibitors of Plasmodium falciparum (HB3) proliferation (AID 743347).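 Also: plate controls were DMSO vehicle wells for no effect and artemisinin wells for full effect.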 To be noted: P. falciparum HB3 in erythrocytes, SYBR Green DNA, 72 h; at 28.5 µM (top of the series) unless noted. Put shortly: as §1

For the molecule `CCCCc1nc2cc(C=CC(=O)NO)ccc2n1CCN(CC)CC`, the remaining parasite growth % (stronger effect = lower value) in assay [1] is -0.311%. Also, the activity, percent of control in assay [2] is -0.413%. Besides, the remaining proliferation (% of control), lower = more inhibition in [3] was -0.411%. The same molecule had a parasite growth, % of DMSO control in [4] of 4.71%. Besides, the parasite growth remaining, % of DMSO control (lower = more inhibition) in assay [5] was found to be 7.36%. Moreover, the parasite growth, % of control (lower = inhibition) in assay [6] amounted to 7.61%. Besides, in [7], the cell viability, % of control (lower = more cytotoxic) is 53.2%. The viability (% of control) in assay [8] stood at 7.58%.

With `O=C(NCCCNc1nc(Nc2cccc(NC(=O)N3CCCC3)c2)ncc1I)c1cccs1`, in assay [1], the remaining parasite growth % (stronger effect = lower value) was 2.01% and 8.72%. Moreover, the activity, percent of control in assay [2] was 5.54% and 10.1%. Moreover, the remaining proliferation (% of control), lower = more inhibition in assay [3] was 1.48% and 5.6%. The molecule further displayed a parasite growth, % of DMSO control in assay [4] of 6.21%. In assay [5], this molecule displayed a parasite growth remaining, % of DMSO control (lower = more inhibition) of 12.5%. In assay [6], this molecule gave a parasite growth, % of control (lower = inhibition) of 28.1%. For the same molecule, the growth, % of control in assay [9] came to 4.4%. The same molecule showed a cell viability, % of control (lower = more cytotoxic) in [7] of 5.4%. In [8], the viability (% of control) was found to be 2.96%.

In assay [7], `C=CC(=O)N1CCC[C@@H](n2nc(-c3ccc(Oc4ccccc4)cc3)c3c(N)ncnc32)C1` yielded a cell viability, % of control (lower = more cytotoxic) of 43.2%. In [8], this molecule showed a viability (% of control) of 6.59%.

Turning to `Cc1ccc(C(=O)Nc2cccc(C(F)(F)F)c2)cc1-c1ccc2nc(NCCN3CCOCC3)ncc2c1`, in assay [1], the remaining parasite growth % (stronger effect = lower value) was -2.64%. The activity, percent of control in assay [2] came to 0.812%. For the same molecule, in assay [3], the remaining proliferation (% of control), lower = more inhibition was -1.12%. The same molecule showed a parasite growth, % of DMSO control in assay [4] of 6.03%. In [5], this molecule returned a parasite growth remaining, % of DMSO control (lower = more inhibition) of 7.55%. In [6], this molecule registered a parasite growth, % of control (lower = inhibition) of 22.9%. This molecule gave a cell viability, % of control (lower = more cytotoxic) in assay [7] of 11.1%. This molecule also registered a viability (% of control) in [8] of 5.9%.

With `C[C@@H]1CN(CC(=O)Nc2ccc3c(c2)Cc2cccc(-c4cc(=O)cc(N5CCOCC5)o4)c2S3)C[C@H](C)O1`, the remaining parasite growth % (stronger effect = lower value) in assay [1] is -0.753%. Further, the activity, percent of control in [2] worked out at 3.61%. For the same molecule, the remaining proliferation (% of control), lower = more inhibition in assay [3] was -0.663%. The parasite growth, % of DMSO control in assay [4] came out at 7.08%. The molecule also returned a parasite growth remaining, % of DMSO control (lower = more inhibition) in [5] of 20.9%. In addition, the parasite growth, % of control (lower = inhibition) in [6] worked out at 9.57%. Besides, the growth, % of control in [9] amounted to 2.59%. The same molecule registered a cell viability, % of control (lower = more cytotoxic) in assay [7] of 11.9%. In [8], the viability (% of control) is 13.3%.

With `O=C(O)c1ccc2cc(-c3ccc(O)c(C45CC6CC(CC(C6)C4)C5)c3)ccc2c1`, the remaining parasite growth % (stronger effect = lower value) in assay [1] is 5.44%. Also, in assay [2], the activity, percent of control stood at 10.6%. In addition, in [3], the remaining proliferation (% of control), lower = more inhibition is -1.12%. The molecule also registered a parasite growth, % of DMSO control in assay [4] of 13.5%. The molecule further returned a parasite growth remaining, % of DMSO control (lower = more inhibition) in [5] of 40%. Also, the parasite growth, % of control (lower = inhibition) in assay [6] turned out to be 25.3%. Moreover, the growth, % of control in assay [9] worked out at 11.7%. In addition, in [7], the cell viability, % of control (lower = more cytotoxic) is 30.9%. The molecule also came in with a viability (% of control) in assay [8] of 7.6%.

As for `CN(c1ncccc1CNc1nc(Nc2ccc3c(c2)CC(=O)N3)ncc1C(F)(F)F)S(C)(=O)=O`, the remaining parasite growth % (stronger effect = lower value) in [1] stood at 12.7%. Besides, the activity, percent of control in assay [2] came to 9.35%. The remaining proliferation (% of control), lower = more inhibition in assay [3] stood at 5.89%. Also, the parasite growth, % of DMSO control in assay [4] stood at 12.5%. In assay [5], this molecule showed a parasite growth remaining, % of DMSO control (lower = more inhibition) of 14.1%. In addition, the parasite growth, % of control (lower = inhibition) in [6] amounted to 30.9%. This molecule registered a cell viability, % of control (lower = more cytotoxic) in assay [7] of 12.1%. In assay [8], this molecule yielded a viability (% of control) of 4.76%.

The molecule `Clc1cccc(-n2nnnc2NCc2ccccc2Oc2ccccn2)c1Cl` returned a cell viability, % of control (lower = more cytotoxic) in assay [7] of 100%. In assay [8], the viability (% of control) is 100%.

In the case of `O=C(NC1CCNCC1)c1[nH]ncc1NC(=O)c1c(Cl)cccc1Cl`, in [1], the remaining parasite growth % (stronger effect = lower value) was 5.64% and 1.64%. The activity, percent of control in assay [2] is 9.64% and 5.01%. The remaining proliferation (% of control), lower = more inhibition in assay [3] is 9.9% and 2.81%. The molecule also came in with a parasite growth, % of DMSO control in [4] of 10.8%. The parasite growth remaining, % of DMSO control (lower = more inhibition) in assay [5] was determined as 11.4%. The parasite growth, % of control (lower = inhibition) in [6] turned out to be 22%. For the same molecule, the growth, % of control in assay [9] was found to be 8.44%. The molecule also came in with a cell viability, % of control (lower = more cytotoxic) in [7] of 5.14%. The viability (% of control) in assay [8] came out at 2.11%.

As for `COc1cc2ncn(-c3cc(OCc4ccccc4C(F)(F)F)c(C(N)=O)s3)c2cc1OC`, in assay [1], the remaining parasite growth % (stronger effect = lower value) was found to be 18.7%. In addition, in assay [2], the activity, percent of control came to 43.8%. Also, the remaining proliferation (% of control), lower = more inhibition in [3] turned out to be 13%. The parasite growth, % of DMSO control in assay [4] amounted to 41.3%. In [5], the parasite growth remaining, % of DMSO control (lower = more inhibition) amounted to 65%. Besides, the parasite growth, % of control (lower = inhibition) in assay [6] came to 44.3%. This molecule yielded a growth, % of control in [9] of 35.9%. The molecule further showed a cell viability, % of control (lower = more cytotoxic) in assay [7] of 43.1%. This molecule also returned a viability (% of control) in assay [8] of 4.46%.

In the case of `Cc1ccc(C(N)=O)cc1Nc1nccc(-c2cn(C(C)C)c3cnccc23)n1`, the remaining parasite growth % (stronger effect = lower value) in [1] is -1.17%. Further, the activity, percent of control in assay [2] worked out at 0.145%. The remaining proliferation (% of control), lower = more inhibition in [3] is -1.54%. In assay [4], this molecule came in with a parasite growth, % of DMSO control of 5.53%. Also, the parasite growth remaining, % of DMSO control (lower = more inhibition) in assay [5] worked out at 6.53%. The molecule also showed a parasite growth, % of control (lower = inhibition) in assay [6] of 7.77%. The same molecule came in with a growth, % of control in assay [9] of 3.05%. In assay [7], the cell viability, % of control (lower = more cytotoxic) worked out at 4.31%. In addition, the viability (% of control) in assay [8] stood at 3.01%.
